Measured values: ChEMBL document CHEMBL4513141, “CO-ADD screening of NIH (USA) - Clinical Collection” (2021)
Hit rate of the full screen: of about 23,000 compounds, about 30 (0.1%) showed an effect of 50% or more. The full list was thinned out, with strong results kept by preference. Potency and affinity values are given separately.

Each molecule was assayed on Pseudomonas aeruginosa. Conditions: Concentration 20 uM; ASSAY_TEST Inhibition of Bacterial Growth; detection method Absorption (OD600); MEDIA CAMHB; plate type 384well; NBS; CORNING #3640; time 18 hr.

Row | SMILES | Inhibition [%]
1 | Cc1nnc2n1-c1ccc(Cl)cc1C(c1ccccc1)=NC2 [ALPRAZOLAM] | 52.22
2 | Cn1c(=O)c2nc[nH]c2n(C)c1=O.O [THEOPHYLLINE] | 16.98
3 | Cc1ncc2n1-c1ccc(Cl)cc1C(c1ccccc1F)=NC2.Cl [MIDAZOLAM HYDROCHLORIDE] | 11.86
4 | CN1C(=O)CN=C(c2ccccc2)c2cc(Cl)ccc21 [DIAZEPAM] | 6.74
